This note sets out measurements from PubChem BioAssay (NCI).

This is part of a sample that, as a whole, favours compounds with a hit. Of some 83,000 tested, about 20% had one in any assay.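 Assay: single dose, 48 h. Readout: percent growth (0 = no net growth; negative = cell death). Active: <10.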 Active and inactive are the calls of the source.

The subject of the assay is UO-31 renal. The assay is described as follows: NCI-60 one-dose screen, 48 h (100 = growth as untreated, 0 = no growth, -100 = all killed). The following applies: 10 µM unless noted.
Regarding `CCCCCN(CCCCC)CCC[C@@H](C)[C@H]1CC[C@H]2[C@@H]3[C@H](OCCCN)C[C@@H]4C[C@H](OCCCN)CC[C@]4(C)[C@H]3C[C@H](OCCCN)[C@]12C`, the growth is 65.2% (inactive).
With `O=C(CN1CCOCC1)Nc1ccc(Cn2nnc3c2C(=O)c2nnn(Cc4ccc(NC(=O)CN5CCOCC5)cc4)c2C3=O)cc1` the figure was 85.3% (inactive); with `COc1ccc(C(=O)/C=C/c2c(Cl)c3c(c(OC)c2Cl)OCC(=O)N3)cc1`, 56.7% (inactive).
Under `CCOc1ccc(Nc2nc(-c3c(C)nc4ncccn34)cs2)cc1` stands 33.9% (inactive); under `CC1=C(NCCN2CCCC2)C(=O)c2c(OCc3ccc(C(F)(F)F)cc3)cccc2C1=O`, 62.1% (inactive); under `CC/C(=C(\c1ccc(O)cc1)c1ccc(OCCN(C)CCN(C)C(=O)CCCCC(=O)c2c(C)[nH]c(/C=C3\N=C(c4ccc[nH]4)C=C3OC)c2C)cc1)c1ccccc1`, 55.8% (inactive).
Under `O=C(CCCN1CCOCC1)Nc1ccc(Cn2nnc3c2C(=O)c2nnn(Cc4ccc(NC(=O)CCCN5CCOCC5)cc4)c2C3=O)cc1` stands 103% (inactive); under `COc1ccc2nc3cc(Cl)ccc3c(N3CCN(c4nccc(NCc5ccccc5)n4)CC3)c2c1`, 45.9% (inactive).
Consider `O=C1CC(c2nc3ccccc3[nH]2)CN1C1CCCCC1` (centres undefined), for which the growth was 78.4% (inactive).
`O=C1Nc2ccccc2C12CC(c1ccc(Cl)cc1)=NN2` (centres undefined): the growth was 69.2% (inactive).
Under `O=C1/C(=C/c2ccc(Cl)cc2Cl)CN(S(=O)(=O)c2ccccc2)C/C1=C\c1ccc(Cl)cc1Cl` stands -61.4% (active).
As for `O=C(CCCCN1CCOCC1)Nc1ccc(Cn2nnc3c2C(=O)c2nnn(Cc4ccc(NC(=O)CCCCN5CCOCC5)cc4)c2C3=O)cc1`, the growth is 10.5% (inactive).
With `COc1ccc2nc3cc(Cl)ccc3c(N3CCN(c4nccc(Nc5ccccc5)n4)CC3)c2c1` the figure was 43.7% (inactive); with `CC1=C(NCCN2CCCC2)C(=O)c2c(OCc3cccc(Cl)c3)cccc2C1=O`, 52.7% (inactive); with `O=C(CCN1CCOCC1)Nc1ccc(Cn2nnc3c2C(=O)c2nnn(Cc4ccc(NC(=O)CCN5CCOCC5)cc4)c2C3=O)cc1`, 108% (inactive).
Under `NC1=CSC2=N/C(=C\c3ccc(Cl)cc3)C(=O)N12` stands 58.2% (inactive); under `Cc1sc2nc3[nH]/c(=C\c4ccc(Cl)cc4)c(=O)n3c(=O)c2c1C`, 103% (inactive).
With `COc1ccc2nc3cc(Cl)ccc3c(N3CCN(c4ccnc(N5CCN(C)CC5)n4)CC3)c2c1` the figure was 51.2% (inactive); with `CN(C)CCCC(=O)Nc1ccc(Cn2nnc3c2C(=O)c2nnn(Cc4ccc(NC(=O)CCCN(C)C)cc4)c2C3=O)cc1`, 94.5% (inactive); with `CCCCCCCCCCCCCCCCNCCC[C@@H](C)[C@H]1CC[C@H]2[C@@H]3[C@H](OCCCN)C[C@@H]4C[C@H](OCCCN)CC[C@]4(C)[C@H]3C[C@H](OCCCN)[C@]12C`, -52.5% (active).
As to `O=C(Nc1cccc2[nH]c(C(F)(F)F)nc12)c1ccc(Br)cc1F`, the growth was 10.9% (inactive).
Turning to `CCCCNc1ccc2c3c1cccc3c(=O)n1c3ccccc3nc21`, the growth was 58.6% (inactive).
With `COc1ccc(/C=C2\N=C3SC=C(N)N3C2=O)cc1`, the growth is -4.09% (active).
Under `COc1ccc2nc3cc(Cl)ccc3c(N3CCN(c4nccc(Nc5ccc(Cl)cc5)n4)CC3)c2c1` stands 54.8% (inactive); under `CC1=C(NCCN2CCCC2)C(=O)c2c(OCc3ccc(F)c(Cl)c3)cccc2C1=O`, 42.8% (inactive); under `O=C1C[C@H](N2C(=O)c3ccccc3S2(=O)=O)C2CO[C@@H]1O2`, 63.7% (inactive).
Under `Cc1ccc(S(=O)(=O)n2cc(-c3csc(-c4cn(C)c5ncccc45)n3)c3ccccc32)cc1` stands 57.3% (inactive).
Under `COc1ccc(-c2cnoc2-c2cc(OC)c3c(c2)OCCO3)cc1` stands 39.6% (inactive); under `COc1ccccc1-c1ccc2c(N)c(C(=O)c3ccc4c(c3)OCO4)sc2n1`, 78.5% (inactive).
As for `COc1ccc(/C=c2/c(=O)[nH]c3nc4sc(C)c(C)c4c(=O)n23)cc1`, the growth is 73% (inactive).
With `CC(=O)N1CC(Nc2ccc(OC(F)(F)F)cc2)=CC1=O` the figure was 65.7% (inactive); with `O=c1c2cccc3c(Nc4c(F)cccc4F)ccc(c32)c2nc3ccccc3n12`, 50.6% (inactive); with `CCC(C)[C@@H]1NC(=O)[C@@H]2CCCN2C(=O)[C@H](Cc2ccccc2)NC(=O)[C@@H]2CCCN2C(=O)[C@H](Cc2ccccc2)NC(=O)[C@@H]2CCCN2C(=O)[C@H](Cc2ccccc2)NC1=O` (some centres undefined), 105% (inactive).
Under `O=C1CC(c2nc3ccccc3s2)CN1C1CCCCC1` (centres undefined) stands 70.5% (inactive); under `Cc1cc(OCc2ccc(C(F)(F)F)cc2)c2c(c1)C(=O)C=C(NCCN1CCCC1)C2=O`, 53.8% (inactive); under `O=C1Nc2ccccc2C12CC(c1ccccc1)=NN2` (centres undefined), 57.6% (inactive).
With `CCN(CC)CCC(=O)Nc1ccc(Cn2nnc3c2C(=O)c2nnn(Cc4ccc(NC(=O)CCN(CC)CC)cc4)c2C3=O)cc1` the figure was 99.9% (inactive).
Consider `Cn1cc(-c2nc(-c3c[nH]c4ccccc34)cs2)c2cccnc21`, for which the growth is 43.8% (inactive).
For `CCN(CC)CCCC(C)N/C(=C1\C(=O)NC(=O)\C1=C(/NC(C)CCCN(CC)CC)c1cccc(OC)c1)c1cccc(OC)c1` (centres undefined), the growth was -83.8% (active).
